In the supplement of paper PMC6555819:

Experiments:
Assay in all cases: PBM binding z-score (relative to random genomic background probes); higher = stronger binding; sequences stand for … in GC…GCGATTGACAGCGTAGAATGAAGG
[1] = tested on: FXR:RXRa (NR concentration 270 nM, RXRa partner concentration 90 nM)
Outline: (§1)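 Binding buffer was PBS pH 7.4 with 2% milk, 0.02% Triton X-100, 1 mM DTT, 0.2 mg/mL BSA and 0.4 mg/ml salmon testes DNA. In it, ligand-free nuclear receptor dimers were incubated 1 h on custom Agilent 4×180K protein-binding microarrays carrying double-stranded probes. Antibodies against each partner (one per run) detected binding, and z-scores were calculated against random background probes after regression normalization of scanned fluorescence.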

[2] = tested on: LXRa:RXRa (NR concentration 270 nM, RXRa partner concentration 90 nM)
Outline: as §1

[3] = tested on: LXRa homodimer (NR concentration 270 nM)
Outline: as §1

[4] = tested on: LXRb:RXRa (NR concentration 270 nM, RXRa partner concentration 90 nM)
Outline: as §1

[5] = tested on: LXRb homodimer (NR concentration 270 nM)
Outline: as §1

[6] = tested on: PPARa:RXRa (NR concentration 270 nM, RXRa partner concentration 90 nM)
Outline: as §1

[7] = tested on: PPARg:RXRa (NR concentration 180 nM, RXRa partner concentration 90 nM)
Outline: as §1

[8] = tested on: PPARg:RXRa 270nM:90nM, anti-RXR (NR concentration 270 nM, RXRa partner concentration 90 nM)
Outline: as §1

[9] = tested on: PPARg:RXRa 30nM:10nM, anti-RXR (NR concentration 30 nM, RXRa partner concentration 10 nM)
Outline: as §1

[10] = tested on: PPARg:RXRa 90nM:30nM, anti-RXR (NR concentration 90 nM, RXRa partner concentration 30 nM)
Outline: as §1

[11] = tested on: PPARg:RXRa DBDmut IVT, anti-RXR (DBD mutation: RXRa K156A/R161A, NR concentration 270 nM, RXRa partner concentration 90 nM)
Outline: as §1

[12] = tested on: PPARg:RXRa IVT, anti-PPARg (NR concentration 270 nM, RXRa partner concentration 90 nM)
Outline: as §1

[13] = tested on: PPARg DBDmut:RXRa IVT, anti-PPARg (DBD mutation: PPARg1 K132A/R137A, NR concentration 270 nM, RXRa partner concentration 90 nM)
Outline: as §1

[14] = tested on: PPARg DBDmut IVT, anti-PPARg (DBD mutation: PPARg1 K132A/R137A, NR concentration 270 nM)
Outline: as §1

[15] = tested on: PPARg homodimer (NR concentration 180 nM)
Outline: as §1

[16] = tested on: PXR:RXRa (NR concentration 270 nM, RXRa partner concentration 90 nM)
Outline: as §1

[17] = tested on: PXR homodimer (NR concentration 270 nM)
Outline: as §1

[18] = tested on: RARa:RXR (NR concentration 270 nM, RXRa partner concentration 90 nM)
Outline: as §1

[19] = tested on: RARa homodimer (NR concentration 270 nM)
Outline: as §1

[20] = tested on: RARb:RXRa (NR concentration 270 nM, RXRa partner concentration 90 nM)
Outline: as §1

Sequence	PBM binding z-score [1]	PBM binding z-score [2]	PBM binding z-score [3]	PBM binding z-score [4]	PBM binding z-score [5]	PBM binding z-score [6]	PBM binding z-score [7]	PBM binding z-score [8]	PBM binding z-score [9]	PBM binding z-score [10]	PBM binding z-score [11]	PBM binding z-score [12]	PBM binding z-score [13]	PBM binding z-score [14]	PBM binding z-score [15]	PBM binding z-score [16]	PBM binding z-score [17]	PBM binding z-score [18]	PBM binding z-score [19]	PBM binding z-score [20]
AGTCAAAGTTCACTAGGTAACCTAAGATTCAGCT	5.37	5.38	3.76	3.3	1.13	4.71	7.18	6.5	4	5.96	3.06	5.17	0.689	0.943	2.98	4.37	4.07	3.78	1.73	4.7
TCTTGTAGATCTACAGGAGGTTAAGAAAGATCGA	-0.0507	1.18	0.0906	1.05	-0.353	1.13	0.0555	1.06	2.09	1.48	0.98	0.28	0.42	1.12	-0.349	0.739	-0.569	0.866	-0.41	0.172
AGAATGATGTTAAGATCAGGGAAACAGAATACAT	-0.488	-0.548	-0.153	-0.269	-0.588	-0.205	0.948	-0.174	0.282	-0.132	-0.786	-0.128	-0.544	0.266	-0.958	-0.441	-0.00916	-0.274	0.423	-0.436
TGAATGAGGTTAAAGATCGGGGAACGTGGCGTCG	2.84	2.61	-0.0577	1.64	0.61	4.29	4.54	5.57	3.66	5.49	2.68	3.12	1.11	-0.0519	0.857	1.55	0.231	2.5	0.262	2.15
GATACAGGGTCAAAGCCAGAGTACGCGTATTGAT	7.15	4.59	0.214	3.97	0.158	5.59	5.42	5.39	2.26	4.25	2.68	3.63	1.47	0.035	2.25	3.75	0.314	4.76	0.583	4.03
GCGACTGGGGCATCAGCAGGTTACCAAAACTTAA	-0.46	-0.0944	-0.294	0.621	-0.676	1.34	0.564	0.743	-0.555	-0.000266	3.95	3.39	-1.31	-0.989	0.651	-0.0279	-0.564	0.57	-0.274	0.893
GCTGGGAGGACAAGGTCAGAGCTTTGTCCGTAGA	1.59	1.84	-0.27	1.45	-0.657	2.47	0.399	1.28	-0.497	0.699	0.282	0.836	-1.6	-1.38	1.02	1.89	-0.0131	2.62	-0.22	3.41
CGAACTAGGTCATTGACAAGACAGTGAATAGTAA	3.79	2.42	0.115	2.04	-0.0491	4.5	7.38	6.17	3.72	5.54	8.29	8.45	3.1	1.15	0.882	1.26	0.00701	1.79	0.336	3.61
GCTGCTGGGTCAGGTTGGTCAGCTAACGGGTACG	0.641	0.222	-0.341	0.236	-0.403	1.32	0.104	0.429	-0.561	0.0436	1.8	1.47	-0.97	-0.347	0.551	0.0327	-0.0848	0.539	-0.315	2.84
CGACCAAGGTCAAAGGTCAGTGAAGAGATGACGG	8.72	6.8	3.14	6.54	1.18	7.07	11.3	9.46	9.86	10.4	4.11	6.17	1.79	0.574	5.46	7.16	1.55	9.08	2.47	5.95
ACTAGCAGGCCAAGGGTCACTCTAGATTAGTCCG	1.88	3.2	0.239	2.54	-0.423	4.44	7.53	7.29	6.21	7.97	0.951	3.59	-0.404	-0.203	2.32	2.94	-0.367	4.14	-0.113	3.1
GCGACTGGGGCAAAGCCGGTTACCATAAGGTTGG	-0.281	-0.532	-0.832	-0.581	-1.01	0.472	0.627	0.491	-0.849	-0.0511	3.46	2.75	-0.287	-1.49	-0.424	-0.547	-0.627	-0.45	-0.427	0.632
AGAATGAGGTGATTAAGATCAGGGAATTGCGGTC	-0.0476	-0.338	-0.29	-0.384	-0.427	0.785	0.618	0.415	-0.0538	0.0296	2.96	2.25	0.816	-0.56	-0.484	-0.0501	-0.416	0.0955	-0.457	0.268
CGTCCAAGGTCCGCAGGTCAGTGAAAGCGACGTG	-0.0411	-0.153	-0.475	-0.0275	-1.05	0.735	-0.507	0.0239	-0.651	-0.568	0.12	-0.306	-1.07	-1.27	-0.166	0.139	-0.304	0.547	-0.545	1.89
ATCGAAAGGGCGAGGTGAGTATAGAGAAAGGGAA	0.707	0.563	-0.0358	0.463	0.173	1.38	0.612	0.445	0.457	0.394	-0.0167	0.793	0.764	0.945	0.793	0.415	0.345	0.69	0.319	2.09
AGAATGAGGTTATACGTAGATCAGGGGAGAAAGT	1.99	1.93	0.147	1.96	0.558	3.05	1.83	2.06	0.697	1.06	4.24	2.13	1.07	0.577	0.74	1.36	0.423	1.87	1.13	1.45
AGAACGAGCGCACGCTGAGTTGATAGCAGAGTAG	-0.57	-0.901	-0.709	-1.02	-1.26	-1.16	0.302	-0.706	-0.622	-0.45	-0.589	-0.892	-0.82	-1.39	-1.63	-0.74	-0.523	-0.952	-1.05	-1.05
ACTCAAAGTTCAGGACGAGGTAACGTAAAGCACG	4.15	4.07	1.77	2.18	0.639	3.27	1.61	1.86	0.747	1.23	0.133	0.996	0.541	0.409	2.29	3.09	1.46	2.81	0.77	4.52
GCAGACAGGTGAAACGCAAGTAACTCAGGGTGGC	-0.454	-0.128	-0.469	-0.359	-0.954	0.613	0.63	-0.0352	-0.456	-0.429	0.725	0.495	-0.728	-0.714	-0.578	-0.359	-0.754	-0.0735	-0.461	0.562
GCTTACGGGTCTAAGGTTATAGCATGAATAGAAT	0.749	0.664	-0.0717	1.2	-0.249	2.66	3.28	4.67	3.06	4.64	0.0529	0.754	0.306	0.266	0.501	0.939	0.427	1.66	0.142	1.02
GCTTGTACATCAAGGTTAAGAAAGACTAAGCTAA	0.247	0.691	-0.229	0.559	-0.133	0.96	0.118	0.299	-0.184	0.084	-0.0633	0.772	0.219	-0.0385	0.116	0.266	-0.152	0.856	0.262	0.882
GGAACGAGAGCATTCGAGTTGATAGCATGGCGAT	-0.374	-1.05	-0.97	-1.11	-1.55	-0.713	0.37	-0.536	-0.607	-0.728	0.00852	-0.503	-0.558	-0.483	-1.19	0.237	-0.766	-0.817	-0.746	-0.633
CCTACTGGGCTAAAAAGGTCATTGATGCCGATAA	3.31	3.96	3.16	3.89	0.0245	4.67	2.38	3.6	1.21	2.6	2.24	2.86	-0.829	-0.574	2.32	4.35	1.23	4.77	0.346	3.82
GATAGCAGGCCATTTGGGTCACTCAATGACGGGC	0.302	-0.115	-0.247	0.0936	-0.607	1.73	1.4	1.12	-0.311	0.763	3.66	3.5	-0.0916	-0.698	-0.0574	0.523	0.0979	0.747	-0.472	1.55
TCATATAGGTAATACAGGTGAAAGGCGGCATCTA	1.01	1.22	0.706	0.93	0.000841	2.25	2.3	3.69	4.62	4.1	4.33	3.42	1.73	1.03	1.29	1.04	0.592	1.33	1.69	0.697
AGTACAGGGTCACTAGGCCAGAGTAGGTACGAAT	5.64	3.74	-0.159	3.25	0.166	5.73	7.54	6.4	2.95	5.23	3.37	5.52	0.92	0.785	2.13	3.07	0.0901	4.21	0.585	4.23
TCTGCTAGGTCAACGAGGGTCAGCTAATCTGCTA	4.68	4.83	0.398	3.04	0.26	4.27	3.36	3.79	2.12	3.02	4.34	4.28	-0.294	-0.307	2.15	4.96	-0.4	4.03	-0.252	4.65
CCTTACGTGTCACTCCAGGTTATAGCATCGGAGT	1.96	5.55	2.04	1.89	1.05	0.862	0.466	0.288	-0.302	-0.0102	1.84	1.44	0.74	0.788	1.64	1.44	0.593	0.864	1.76	1.16
GCTATTAGTTGAAAGGGCAATCGAATGATTCTCG	0.568	0.562	0.189	0.633	-0.254	2.34	2.44	4.24	2.01	4.26	0.456	1	-0.234	0.628	1.15	0.658	0.0729	1.25	0.589	1.74
